EBV LMP1 NFkB: inhibitors of Epstein-Barr LMP1-induced NF-kappaB reporter; 0.69% of 350,000 active; LMP1-induced NF-kappaB luciferase reporter cells, luminescence; inhibition, % at 12.5 µM; in the data active = inhibition above about 41%; inconclusive = no clear call, values can overlap the other calls
MITF TRPM1 inh: inhibitors of MITF-driven TRPM1 promoter in melanoma cells; 0.83% of 330,000 active; inhibition, % at 12.5 µM; AID 488899; SK-MEL-5 TRPM1 promoter luciferase, 24 h;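 active = mean inhibition across replicates of 60% or more, whatever share of single replicates reaches that level; inconclusive = some that reach 60%, reason not given; inactive = mean inhibition across replicates below 60%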
LGR2 antag: inhibitors of bursicon-induced Drosophila LGR2 receptor cAMP signaling; 0.35% of 380,000 active; inhibition, % at 9.99 µM; HEK293 LGR2, CRE-luciferase, bursicon-stimulated, 4 h; AID 720647;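 active = drop in luminescence signal, shown as inhibition above about 50% in the replicate tests, limit read from the data, passing the limit was not always enough; inconclusive = probably only some replicates passing the limit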;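 also: agonist challenge used bursicon conditioned medium at about half maximal strength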
Shn3 3UTR inh: Schnurri-3 reporter inhibition in Clone20 osteoblasts; inhibition, % at 12.5 µM; AID 588674; Clone20 osteoblast Shn3 3'UTR firefly luciferase, 24 h; 0.52% of 360,000 active;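 active = mean inhibition of at least 75% with every replicate also reaching 75%; inconclusive = mean inhibition at least 75% but some replicate below; inactive = mean inhibition below 75%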
EWS-Fli inh: blocks EWS/Fli oncoprotein-driven transcription; A673 NR0B1-luciferase reporter, viability-normalised; inhibition, % at 12.6 µM; 0.67% of 350,000 active; AID 651661;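 active = mean inhibition of at least 50% after viability correction, with every replicate also passing that limit; inconclusive = mean reaches 50% but only one of two replicates passes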;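 also: firefly luciferase signal divided by Alamar Blue viability fluorescence both relative to DMSO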
PAX8 inh HTS: PAX8 transcriptional activity inhibition | RMG-I TPO-luciferase reporter, SteadyGlo, 24 h | AID 652154 | inhibition, % at 12.6 µM | 1.2% of 360,000 active;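 active = mean replicate inhibition at least 60% with every replicate also reaching 60%; inconclusive = only one of the two criteria is met; inactive = mean below 60% and not all replicates reaching 60%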;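 also: luciferase light reporting Pax8 driven TPO promoter activity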
Hits are given with their value; - = inactive; ? = inconclusive; . = no result given; ! = not active in a repeat. This is a sample that favours compounds with a hit; in the whole collection about 2.2% have one here.

SMILES	EBV LMP1 NFkB	MITF TRPM1 inh	LGR2 antag	Shn3 3UTR inh	EWS-Fli inh	PAX8 inh HTS
COc1ccc(NC(=O)N(C)C[C@@H]2Oc3ccc(NC(=O)Nc4ccccc4)cc3C(=O)N([C@@H](C)CO)C[C@H]2C)cc1	.	.	-	.	-	-
COc1ccccc1NC(=O)N(C)C[C@@H]1Oc2ncc(C#CC(C)C)cc2C(=O)N([C@@H](C)CO)C[C@H]1C	.	.	-	.	-	-
Cc1ccc(S(=O)(=O)Nc2ccc3c(c2)C(=O)N([C@@H](C)CO)C[C@H](C)[C@@H](CN(C)C(=O)Nc2ccc(F)cc2)OCCCC[C@@H](C)O3)cc1	.	.	-	.	-	-
Cc1noc(C)c1S(=O)(=O)Nc1ccc2c(c1)C(=O)N([C@@H](C)CO)C[C@@H](C)[C@H](CN(C)Cc1ccc(C(=O)O)cc1)OCCCC[C@H](C)O2	.	.	-	.	-	-
Cc1cccc(S(=O)(=O)N(C)C[C@H]2OCc3ccccc3-c3c(n(C)c4ccccc34)C(=O)N([C@H](C)CO)C[C@@H]2C)c1	.	.	-	.	-	.
Cc1cccc(-n2c3nc(=O)[nH]c(=O)c-3cc3cc([N+](=O)[O-])ccc32)c1	-	-	.	-	-	-
COC(=O)Nc1sc2c(c1C(=O)NCc1ccco1)CCCC2	56	-	.	-	.	.
COc1ccc(-c2sc(Nc3ccccc3)n[n+]2C)c(C)c1C	-	-	-	-	-	-
COc1ccc(-n2c(C)cc(C(=O)CCl)c2C)cc1	-	95	-	-	61	-
C[C@@H]1CCCCO[C@@H](CN(C)CC2CCCCC2)[C@@H](C)CN([C@H](C)CO)C(=O)c2cc(NC(=O)NC3CCCCC3)ccc2O1	.	.	-	.	-	-
COc1ccc(CN(C)C[C@@H]2OCCCC[C@@H](C)Oc3ccc(NS(C)(=O)=O)cc3C(=O)N([C@H](C)CO)C[C@H]2C)cc1	.	.	-	.	-	-
CN(C)CCNc1ccc2ncn3c4ccc(O)cc4c(=O)c1c23	-	83	-	-	-	64
Cc1cc[n+](C(C)C(=O)c2ccc(-c3ccccc3)cc2)cc1 (stereo unspecified)	-	?	-	-	-	68.5
Cc1ccc(C(=O)C(C(=O)/C=C/c2ccccc2)=C2SCCCS2)cc1	-	86	.	-	.	.
Cc1c(CCC(=O)O)c(=O)oc2cc3oc4c(c3cc12)CCCC4	-	-	-	-	57	-
Cc1ccccc1-c1cnc2c(c1)C(=O)N([C@@H](C)CO)C[C@H](C)[C@H](CN(C)Cc1cccnc1)O2	.	.	-	.	-	.
Cc1cc(=O)oc2cc(Oc3ncccc3[N+](=O)[O-])ccc12	-	-	-	-	-	-
Cn1nnnc1Sc1ncnc2scc(-c3ccc4c(c3)OCO4)c12	-	-	?	-	-	101
COc1ccc2c3c(n(C)c2c1)[C@H](CO)N(Cc1ccc2c(c1)OCO2)CC31CCN(C(=O)c2ccc3c(c2)OCO3)CC1	.	.	-	.	-	.
C[C@H]1CN([C@@H](C)CO)C(=O)Cc2cc(NC(=O)Nc3ccc4c(c3)OCO4)ccc2O[C@H]1CN(C)S(=O)(=O)c1ccc(Cl)cc1	.	.	-	.	58	.
C/C=C/c1ccc2c(c1)O[C@@H](CN(C)C(=O)Cc1ccccc1)[C@H](C)CN([C@H](C)CO)S2(=O)=O	.	.	-	.	-	.
CCCc1ccc(-c2ccc(F)c(N)c2)nc1	69	-	79	-	.	.
OC[C@H]1[C@@H](c2ccccc2)C2(CN(CC3CC3)C2)N1Cc1nccs1	.	.	-	.	-	-
COc1ccc(C(=O)Nc2nc3ccccc3s2)c(OC)c1	85	84	103	93	91	106
Cc1ccc(CNC(=O)C2CCN(S(=O)(=O)c3c(C)noc3/C=C/c3ccco3)CC2)cc1	83	-	-	-	-	83
SMILES	EBV LMP1 NFkB	MITF TRPM1 inh	LGR2 antag	Shn3 3UTR inh	EWS-Fli inh	PAX8 inh HTS
N#Cc1c(F)cccc1NCc1cccnc1	-	-	-	-	-	-
C[C@H]1CN([C@@H](C)CO)C(=O)c2c(c3ccccc3n2C)-c2ccccc2CO[C@@H]1CN(C)Cc1ccc(-c2ccccc2)cc1	.	.	-	.	-	82
C[C@@H]1CCCCO[C@H](CN(C)C(=O)c2ccncc2)[C@@H](C)CN([C@H](C)CO)C(=O)c2cc(NC(=O)C3CCCCC3)ccc2O1	.	.	-	.	-	-
Cc1ccc2nc(-c3cc(-c4ccccc4)no3)cn2c1	-	-	.	-	69	-
COc1cc(C#Cc2c(-c3cncn3C)n(C)c3ccc(-c4cc(OC)c(OC)c(OC)c4)cc23)cc(OC)c1	-	-	.	-	-	73
Cc1ccc(/C=C2/Sc3ccc(C(=O)NCCN4CCOCC4)cc3NC2=O)cc1	-	-	-	-	.	-
Cc1onc(-c2ccccc2)c1C(=O)Nc1cc(C(F)(F)F)ccc1N1CCOCC1	69	-	.	-	.	-
O=C(O)c1cc(/C=C/c2ccc(N3CCOCC3)cc2)nc2ccccc12	59	-	69	-	-	-
COCC(=O)Nc1ccc2c(c1)[C@H]1C[C@H](CC(=O)N(C)C)O[C@@H](CO)[C@H]1O2	.	.	-	.	-	-
O=C(Nc1cccc2ccccc12)c1ccc([N+](=O)[O-])o1	-	-	-	-	-	69
COC(=O)/C=C/S(=O)(=O)c1ccc(NC(C)=O)cc1	-	-	.	93	.	.
O=C([O-])c1ccccc1-[n+]1c(-c2ccccc2)cc(-c2ccccc2)cc1-c1ccccc1	-	-	-	-	-	85
C[C@@H](NC(=O)C[C@H]1C=C[C@@H](NC(=O)C2CCC2)[C@H](CO)O1)c1ccccc1	.	.	-	.	-	-
CCCCCCCCCC[N+](C)(C)CC/C=C1/c2ccccc2Sc2ccc(Cl)cc21	-	-	.	87	.	.
COCCCn1cnnc1SCC(=O)Nc1ccc(S(=O)(=O)N2CCCC2)cc1	59.7	-	.	-	.	.
C[C@H](CO)N1C[C@H](C)[C@@H](CN(C)Cc2ccc(C(F)(F)F)cc2)Oc2ccc(NC(=O)Cc3ccccc3)cc2C1=O	.	.	-	.	-	-
COc1cccc(C(=O)Oc2c(CN3CCOCC3)cc(Cl)c3cccnc23)c1	-	67	.	-	.	.
C[C@@H]1CCCCO[C@H](CN(C)C(=O)Nc2ccc(F)cc2)[C@H](C)CN([C@H](C)CO)C(=O)c2cc(NS(=O)(=O)c3cccs3)ccc2O1	.	.	-	.	-	-
COc1ccc2c3c(n(C)c2c1)[C@@H](CO)N(C(=O)Cc1ccccc1)CC31CCN(C)CC1	.	.	-	.	-	.
CNC[C@H]1OCCCC[C@H](C)Oc2ccc(NC(=O)CCC(F)(F)F)cc2C(=O)N([C@@H](C)CO)C[C@H]1C	.	.	-	.	-	-
N/C(=N\OC(=O)c1ccc(F)cc1)c1nonc1N	-	-	-	-	-	-
CCOC(=O)c1sc(NC(=O)Cn2nnc3sc4c(c3c2=O)CCC(C(C)(C)C)C4)nc1C (stereo unspecified)	-	-	-	-	-	72.9
CO[C@@H]1CN(C)C(=O)c2ccc(NC(=O)Cc3ccccc3)cc2OC[C@H](C)NC[C@@H]1C	.	.	-	.	-	-
C[C@H](CO)N1C[C@H](C)[C@@H](CN(C)S(=O)(=O)c2cccs2)Oc2ccc(NC(=O)NC3CCCCC3)cc2CC1=O	.	.	-	.	-	-
C[C@@H]1CN([C@@H](C)CO)C(=O)c2c(c3ccccc3n2C)-c2ccccc2CO[C@H]1CN(C)Cc1ccc(-c2ccccc2)cc1	.	.	-	.	-	.
Cc1ccc(S(=O)(=O)N(C)C[C@@H]2OCc3ccccc3-c3c(n(C)c4ccccc34)C(=O)N([C@H](C)CO)C[C@@H]2C)cc1	-	.	-	-	-	71!
C[C@H](NC(=O)C[C@@H]1C[C@H]2c3cc(NC(=O)Nc4ccc(C(F)(F)F)cc4)ccc3O[C@H]2[C@H](CO)O1)c1ccccc1	.	.	-	.	-	-
